Source: the supplement of paper PMC9446081
± gives the standard deviation of the averaged measurements.

What was measured:
Assay in all cases: relative enzymatic activity vs untreated control (fraction); higher = less inhibition
Settings in all cases: 100 µM; incubation time: 2 h at 37 C
DNA gyrase = test system: DNA gyrase
Experimental: (§1)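 In vitro enzymatic inhibition assays (ProFoldin kits) for 12 purified essential E. coli enzymes or complexes, each treated with 218 active antibacterial compounds at 100 µM for 2 h at 37°C. Read-outs were fluorescence or absorbance (phosphate detection, dye binding), converted to activity via standard curves and expressed relative to untreated DMSO controls.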

DNA helicase = DNA helicase (UniProt P0ACB1)
Chain of DNA helicase (P0ACB1 whole entry): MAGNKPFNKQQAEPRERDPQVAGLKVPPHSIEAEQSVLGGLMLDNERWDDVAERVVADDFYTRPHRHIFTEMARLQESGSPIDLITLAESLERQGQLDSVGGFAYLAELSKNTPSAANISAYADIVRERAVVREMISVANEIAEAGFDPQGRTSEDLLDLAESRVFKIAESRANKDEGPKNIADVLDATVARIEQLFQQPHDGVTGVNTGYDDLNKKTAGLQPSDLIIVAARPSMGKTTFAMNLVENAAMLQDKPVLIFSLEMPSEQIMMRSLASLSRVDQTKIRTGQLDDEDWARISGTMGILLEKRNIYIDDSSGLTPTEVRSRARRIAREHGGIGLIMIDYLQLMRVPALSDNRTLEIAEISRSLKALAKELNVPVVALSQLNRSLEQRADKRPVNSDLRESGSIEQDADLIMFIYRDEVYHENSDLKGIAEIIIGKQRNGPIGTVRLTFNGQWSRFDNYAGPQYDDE
Experimental: as §1

DNA ligase = DNA ligase (UniProt B1XA82)
Chain of DNA ligase (B1XA82 whole entry): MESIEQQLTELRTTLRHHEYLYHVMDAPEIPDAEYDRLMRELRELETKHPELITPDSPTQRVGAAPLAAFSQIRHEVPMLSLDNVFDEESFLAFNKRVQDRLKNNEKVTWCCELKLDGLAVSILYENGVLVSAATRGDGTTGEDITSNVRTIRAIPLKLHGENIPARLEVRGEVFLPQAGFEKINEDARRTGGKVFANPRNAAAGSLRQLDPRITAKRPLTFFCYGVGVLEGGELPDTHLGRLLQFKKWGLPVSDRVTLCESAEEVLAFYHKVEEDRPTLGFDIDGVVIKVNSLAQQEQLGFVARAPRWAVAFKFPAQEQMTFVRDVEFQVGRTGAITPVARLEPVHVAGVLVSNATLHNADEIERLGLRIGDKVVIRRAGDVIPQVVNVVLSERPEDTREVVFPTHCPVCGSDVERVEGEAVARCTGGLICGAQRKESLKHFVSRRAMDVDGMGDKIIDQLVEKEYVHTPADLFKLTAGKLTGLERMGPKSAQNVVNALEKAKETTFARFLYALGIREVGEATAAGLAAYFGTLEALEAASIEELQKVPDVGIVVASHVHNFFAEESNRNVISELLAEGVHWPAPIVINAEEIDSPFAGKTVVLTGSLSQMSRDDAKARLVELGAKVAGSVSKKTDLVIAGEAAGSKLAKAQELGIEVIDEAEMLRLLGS
Experimental: as §1

DNA polymerase = DNA polymerase (UniProt P10443)
Chain of DNA polymerase (P10443 whole entry): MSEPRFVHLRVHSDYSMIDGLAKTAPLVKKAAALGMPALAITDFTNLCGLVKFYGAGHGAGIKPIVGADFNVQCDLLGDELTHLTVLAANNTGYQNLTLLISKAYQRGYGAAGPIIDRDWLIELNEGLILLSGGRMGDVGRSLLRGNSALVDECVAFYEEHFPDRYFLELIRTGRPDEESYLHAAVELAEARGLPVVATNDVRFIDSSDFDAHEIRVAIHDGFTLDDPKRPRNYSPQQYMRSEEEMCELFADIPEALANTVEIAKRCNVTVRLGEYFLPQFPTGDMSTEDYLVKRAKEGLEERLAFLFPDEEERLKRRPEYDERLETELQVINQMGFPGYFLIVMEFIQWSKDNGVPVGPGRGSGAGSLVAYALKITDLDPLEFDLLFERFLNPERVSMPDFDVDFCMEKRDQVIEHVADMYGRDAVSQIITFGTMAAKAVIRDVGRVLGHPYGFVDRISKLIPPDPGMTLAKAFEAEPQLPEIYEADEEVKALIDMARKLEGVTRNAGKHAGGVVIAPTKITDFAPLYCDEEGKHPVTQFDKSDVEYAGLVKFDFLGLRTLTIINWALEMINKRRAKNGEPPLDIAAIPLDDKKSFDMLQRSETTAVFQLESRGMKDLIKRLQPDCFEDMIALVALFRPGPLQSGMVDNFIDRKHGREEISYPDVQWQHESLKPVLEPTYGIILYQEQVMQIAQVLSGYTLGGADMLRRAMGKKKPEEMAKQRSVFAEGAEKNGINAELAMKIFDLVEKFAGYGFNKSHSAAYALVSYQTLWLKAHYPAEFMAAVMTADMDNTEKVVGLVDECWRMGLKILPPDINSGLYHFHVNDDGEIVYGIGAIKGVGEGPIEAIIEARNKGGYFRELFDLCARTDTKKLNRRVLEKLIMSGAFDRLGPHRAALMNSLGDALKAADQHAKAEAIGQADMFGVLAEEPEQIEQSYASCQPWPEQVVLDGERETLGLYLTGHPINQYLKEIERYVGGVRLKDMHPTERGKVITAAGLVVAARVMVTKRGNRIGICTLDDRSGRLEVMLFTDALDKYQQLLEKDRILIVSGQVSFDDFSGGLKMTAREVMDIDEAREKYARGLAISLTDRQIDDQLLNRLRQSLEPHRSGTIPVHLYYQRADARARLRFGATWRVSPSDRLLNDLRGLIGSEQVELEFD
Experimental: as §1

DNA primase = DNA primase (UniProt P0ABS7)
Chain of DNA primase (P0ABS7 whole entry): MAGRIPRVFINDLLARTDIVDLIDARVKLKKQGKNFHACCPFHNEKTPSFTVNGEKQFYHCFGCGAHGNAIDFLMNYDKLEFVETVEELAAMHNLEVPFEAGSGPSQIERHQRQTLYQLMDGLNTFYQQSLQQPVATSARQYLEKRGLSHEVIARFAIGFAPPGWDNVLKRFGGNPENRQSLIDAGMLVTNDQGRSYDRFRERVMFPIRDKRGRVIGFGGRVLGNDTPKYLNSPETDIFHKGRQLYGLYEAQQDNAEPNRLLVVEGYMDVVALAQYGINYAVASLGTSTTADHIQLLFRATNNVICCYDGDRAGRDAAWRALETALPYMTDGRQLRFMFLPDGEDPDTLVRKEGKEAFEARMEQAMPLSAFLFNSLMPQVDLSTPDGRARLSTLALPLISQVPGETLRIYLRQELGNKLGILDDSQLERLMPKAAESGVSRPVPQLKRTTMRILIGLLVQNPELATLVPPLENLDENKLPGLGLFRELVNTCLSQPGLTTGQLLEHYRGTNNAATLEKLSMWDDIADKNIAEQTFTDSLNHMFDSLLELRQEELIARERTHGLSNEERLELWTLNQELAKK
Experimental: as §1

GlmU = GlmU (UniProt A7ZTU1)
Chain of GlmU (A7ZTU1 whole entry, looked up): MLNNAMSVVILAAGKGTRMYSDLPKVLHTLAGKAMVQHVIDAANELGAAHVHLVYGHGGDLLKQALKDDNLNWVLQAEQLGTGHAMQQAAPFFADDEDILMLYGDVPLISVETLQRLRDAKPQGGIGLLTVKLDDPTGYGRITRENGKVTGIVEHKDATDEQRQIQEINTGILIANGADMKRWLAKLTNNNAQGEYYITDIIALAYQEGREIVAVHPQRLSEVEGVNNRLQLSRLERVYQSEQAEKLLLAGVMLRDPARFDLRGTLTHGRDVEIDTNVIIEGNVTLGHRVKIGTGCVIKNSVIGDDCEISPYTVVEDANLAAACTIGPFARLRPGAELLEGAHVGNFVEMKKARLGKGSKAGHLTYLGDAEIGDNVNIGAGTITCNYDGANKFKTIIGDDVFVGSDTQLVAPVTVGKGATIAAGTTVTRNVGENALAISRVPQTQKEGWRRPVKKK
Experimental: as §1

Guanlyate kinase = Guanlyate kinase (UniProt Q0TBG1)
Chain of Guanlyate kinase (Q0TBG1 whole entry): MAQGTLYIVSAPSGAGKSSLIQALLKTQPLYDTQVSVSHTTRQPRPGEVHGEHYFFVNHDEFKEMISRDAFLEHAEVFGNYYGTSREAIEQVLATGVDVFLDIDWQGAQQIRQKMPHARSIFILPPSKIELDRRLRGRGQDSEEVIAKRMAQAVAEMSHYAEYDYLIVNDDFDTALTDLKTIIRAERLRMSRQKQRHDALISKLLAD
Experimental: as §1

MurA = MurA (UniProt Q3YX52)
Chain of MurA (Q3YX52 whole entry): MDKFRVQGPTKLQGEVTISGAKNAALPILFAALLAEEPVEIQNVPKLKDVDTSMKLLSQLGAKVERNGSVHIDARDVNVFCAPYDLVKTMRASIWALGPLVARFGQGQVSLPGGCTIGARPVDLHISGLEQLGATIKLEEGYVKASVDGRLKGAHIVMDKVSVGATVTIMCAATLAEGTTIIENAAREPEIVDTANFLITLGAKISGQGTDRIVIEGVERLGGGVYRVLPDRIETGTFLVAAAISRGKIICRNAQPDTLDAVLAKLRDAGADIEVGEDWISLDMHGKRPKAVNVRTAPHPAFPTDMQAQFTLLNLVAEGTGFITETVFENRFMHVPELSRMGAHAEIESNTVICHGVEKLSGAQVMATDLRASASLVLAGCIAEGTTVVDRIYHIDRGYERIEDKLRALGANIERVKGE
Experimental: as §1

MurD = molecular target: T1, MurD (UniProt P14900)
T1 sequence (whole entry): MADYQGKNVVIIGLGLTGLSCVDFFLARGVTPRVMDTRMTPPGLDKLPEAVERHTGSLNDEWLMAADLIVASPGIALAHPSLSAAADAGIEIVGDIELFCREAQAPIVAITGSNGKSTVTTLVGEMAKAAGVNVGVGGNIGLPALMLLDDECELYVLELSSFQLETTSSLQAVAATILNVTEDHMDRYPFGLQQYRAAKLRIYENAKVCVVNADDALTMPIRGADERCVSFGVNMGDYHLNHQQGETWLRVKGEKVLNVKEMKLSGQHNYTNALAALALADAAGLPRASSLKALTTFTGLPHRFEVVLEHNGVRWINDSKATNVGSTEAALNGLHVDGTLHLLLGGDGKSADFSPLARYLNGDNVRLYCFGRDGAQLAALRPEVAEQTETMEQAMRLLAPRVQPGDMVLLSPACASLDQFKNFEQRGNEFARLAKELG
Experimental: as §1

MurF = molecular target: T2, MurF (UniProt P11880)
T2 sequence (whole entry): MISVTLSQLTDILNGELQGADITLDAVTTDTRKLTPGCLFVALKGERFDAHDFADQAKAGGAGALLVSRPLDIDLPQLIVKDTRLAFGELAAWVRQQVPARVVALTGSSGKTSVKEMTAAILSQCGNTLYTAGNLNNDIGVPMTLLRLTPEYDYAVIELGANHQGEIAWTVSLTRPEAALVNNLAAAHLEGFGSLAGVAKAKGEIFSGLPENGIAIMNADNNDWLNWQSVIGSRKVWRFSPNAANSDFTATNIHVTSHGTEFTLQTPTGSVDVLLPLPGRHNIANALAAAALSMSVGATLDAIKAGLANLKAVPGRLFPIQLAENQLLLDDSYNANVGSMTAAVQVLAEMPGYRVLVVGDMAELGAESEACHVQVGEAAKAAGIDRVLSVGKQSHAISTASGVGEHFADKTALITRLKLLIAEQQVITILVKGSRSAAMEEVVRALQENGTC
Experimental: as §1

RNA polymerase = test system: RNA polymerase
Experimental: as §1

Row | Structure (SMILES) | relative enzymatic activity (DNA gyrase) | relative enzymatic activity (DNA helicase) | relative enzymatic activity (DNA ligase) | relative enzymatic activity (DNA polymerase) | relative enzymatic activity (DNA primase) | relative enzymatic activity (GlmU) | relative enzymatic activity (Guanlyate kinase) | relative enzymatic activity (MurA) | relative enzymatic activity (MurD) | relative enzymatic activity (MurF) | relative enzymatic activity (RNA polymerase)
1 | COC1C=COC2(C)Oc3c(C)c(O)c4c(O)c(c(C=NN5CCN(C6CCCC6)CC5)c(O)c4c3C2=O)NC(=O)C(C)=CC=CC(C)C(O)C(C)C(O)C(C)C(OC(C)=O)C1C (stereo not drawn) | 0.305 ± 0.28 | 0.66 ± 0.082 | 0.866 ± 0.13 | 0.952 ± 0.37 | 0.647 ± 0.093 | 0.259 ± 0.016 | 0.435 ± 0.013 | 0.144 ± 0.12 | 0.132 ± 0.046 | 0.4854 ± 0.0039 | 0.0856 ± 0.00076
2 | Cl.NC1CCN(c2c(F)cc3c(=O)c(C(=O)O)cn(C4CC4)c3c2Cl)C1 (stereo not drawn) | 0.213 ± 0.3 | 0.622 ± 0.2 | 0.994 ± 0.13 | 1.08 ± 0.17 | 0.872 ± 0.014 | 0.974 ± 0.019 | 0.92 ± 0.21 | 0.73669 ± 0.0002 | 0.606 ± 0.42 | 0.977 ± 0.24 | 0.809 ± 0.07
3 | CC(C)[C@@H](CC[C@@H](C)[C@H]1CC[C@H]2[C@@H]3[C@H](O)C[C@H]4C[C@@H](NCCCNCCCCN)CC[C@]4(C)[C@H]3CC[C@]12C)OS(=O)(=O)O | 1.22 ± 0.062 | 0.08494 ± 0.00041 | 0.712 ± 0.095 | 0.0811 ± 0.015 | 0.432 ± 0.11 | 0.899 ± 0.069 | 0.231 ± 0.024 | 0.17 ± 0.006 | 0.6 ± 0.42 | 0.896 ± 0.23 | 0.14 ± 0.012
4 | CN1CCN(c2cc3c(cc2F)c(=O)c(C(=O)O)cn3-c2ccc(F)cc2)CC1.Cl | 0.0325 ± 0.046 | 0.445 ± 0.075 | 1.46 ± 0.11 | 1.3 ± 0.33 | 0.681 ± 0.17 | 0.957 ± 0.011 | 0.9286 ± 0.0092 | 0.593 ± 0.055 | 0.566 ± 0.37 | 0.959 ± 0.17 | 0.929 ± 0.056
5 | O=C(O)c1c(O)c2c([nH]c1=O)CCCC2 | 0.374 ± 0.066 | 0.479 ± 0.056 | 1.18 ± 0.34 | 1.08 ± 0.16 | 0.752 ± 0.029 | 0.975 ± 0.042 | 0.874 ± 0.041 | 0.769 ± 0.13 | 0.611 ± 0.39 | 0.899 ± 0.18 | 0.636 ± 0.18
6 | CN(C)CCC=C1c2ccccc2COc2ccc(CC(=O)O)cc21.Cl | 0.496 ± 0.7 | 0.368 ± 0.047 | 0.922 ± 0.04 | 1.08 ± 0.18 | 0.755 ± 0.041 | 0.899 ± 0.041 | 0.935 ± 0.11 | 0.616 ± 0.29 | 0.566 ± 0.38 | 1.1 ± 0.024 | 0.7995 ± 0.0059
7 | CN(C)C1C(O)=C(C(N)=O)C(=O)C2(O)C(O)=C3C(=O)c4c(O)cccc4C(C)(O)C3C(O)C12.Cl (stereo not drawn) | 0.0137 ± 0.019 | 0.171 ± 0.03 | 0.908 ± 0.21 | 0.4407 ± 0.0041 | 0.517 ± 0.0096 | 1.02 ± 0.013 | 0.521 ± 0.0059 | 0.0726 ± 0.028 | 0.635 ± 0.42 | 1.02 ± 0.25 | 0.177 ± 0.017
8 | COc1c(N2CCNC(C)C2)c(F)cc2c(=O)c(C(=O)O)cn(C3CC3)c12 (stereo not drawn) | 0.0476 ± 0.067 | 0.48 ± 0.021 | 0.942 ± 0.14 | 1.09 ± 0.15 | 0.876 ± 0.017 | 0.989 ± 0.034 | 0.899 ± 0.084 | 0.804 ± 0.16 | 0.577 ± 0.36 | 0.942 ± 0.26 | 0.763 ± 0.0079
9 | O=C1NCCN1c1ncc([N+](=O)[O-])s1 | 0.684 ± 0.55 | 0.564 ± 0.22 | 0.852 ± 0.12 | 1.16 ± 0.25 | 0.839 ± 0.018 | 0.982 ± 0.011 | 0.863 ± 0.052 | 0.658 ± 0.11 | 0.628 ± 0.47 | 0.389 ± 0.55 | 0.792 ± 0.11
10 | CC1(C)SC2C(N3C(=O)C(c4ccccc4)NC3(C)C)C(=O)N2C1C(=O)[O-].[K+] (stereo not drawn) | 1.14 ± 0.073 | 0.458 ± 0.13 | 1.67 ± 0.9 | 1.36 ± 0.37 | 0.776 ± 0.26 | 0.948 ± 0.043 | 1.13 ± 0.1 | 0.219 ± 0.028 | 0.563 ± 0.37 | 0.945 ± 0.14 | 0.90251 ± 0.00052
11 | Cc1cn([C@H]2C[C@H](N=[N+]=[N-])[C@@H](CO)O2)c(=O)[nH]c1=O | 0.52 ± 0.49 | 0.626 ± 0.26 | 0.932 ± 0.15 | 1.04 ± 0.19 | 0.733 ± 0.041 | 0.944 ± 0.04 | 0.885 ± 0.024 | 0.712 ± 0.092 | 0.491 ± 0.63 | 0.944 ± 0.18 | 0.778 ± 0.13
12 | CON=C(C(=O)NC1C(=O)N2C(C(=O)[O-])=C(COC(N)=O)CSC12)c1ccco1.[Na+] (stereo not drawn) | 1.06 ± 0.11 | 0.47 ± 0.024 | 1.36 ± 0.18 | 1.12 ± 0.2 | 0.69 ± 0.18 | 1.12 ± 0.054 | 0.9 ± 0.019 | 0.117 ± 0.034 | 0.72 ± 0.49 | 1.02 ± 0.23 | 0.866 ± 0.088
13 | CC(=O)On1cc(F)c(=O)[nH]c1=O | 0.636 ± 0.53 | 0.603 ± 0.23 | 0.979 ± 0.23 | 1.03 ± 0.18 | 0.765 ± 0.056 | 0.977 ± 0.015 | 0.859 ± 0.015 | 0.673 ± 0.096 | 0.464 ± 0.59 | 0.933 ± 0.22 | 0.746 ± 0.13
14 | CS(=O)(=O)c1ccc(C(O)C(CF)NC(=O)C(Cl)Cl)cc1 (stereo not drawn) | 0.854 ± 0.44 | 0.577 ± 0.2 | 1.21 ± 0.24 | 1.29 ± 0.35 | 0.8787 ± 0.0014 | 0.977 ± 0.042 | 0.976 ± 0.14 | 0.796 ± 0.099 | 0.575 ± 0.38 | 0.945 ± 0.21 | 0.916 ± 0.026
15 | Oc1c(Cl)cc(Cl)c2cccnc12 | 0.515 ± 0.28 | 0.476 ± 0.16 | 1.11 ± 0.24 | 1.11 ± 0.21 | 0.637 ± 0.12 | 1.21 ± 0.19 | 0.854 ± 0.039 | 0.88 ± 0.26 | 0.642 ± 0.46 | 0.98 ± 0.18 | 0.7619 ± 0.0022
16 | C=C1c2cccc(O)c2C(=O)[C@@H]2C(=O)[C@]3(O)C(=O)[C@@H](C(N)=O)C(=O)[C@@H](N(C)C)[C@@H]3[C@@H](O)[C@H]12 | 0.554 ± 0.29 | 0.33 ± 0.051 | 0.848 ± 0.095 | 1.04 ± 0.31 | 0.707 ± 0.056 | 1.03 ± 0.018 | 0.679 ± 0.018 | 0.0871 ± 0.016 | 0.638 ± 0.46 | 1.06 ± 0.24 | 0.619 ± 0.015
17 | C[C@H]1[C@H](NC(=O)/C(=N\OC(C)(C)C(=O)O)c2csc(N)n2)C(=O)N1S(=O)(=O)O | 0.898 ± 0.25 | 0.534 ± 0.15 | 0.815 ± 0.086 | 1.23 ± 0.28 | 0.8444 ± 0.0011 | 1.04 ± 0.031 | 1.04 ± 0.021 | 0.47 ± 0.14 | 0.623 ± 0.45 | 1.13 ± 0.55 | 0.869 ± 0.072
18 | CC[C@@H](C)CCCCC(=O)N[C@@H](CCN)C(=O)N[C@H](C(=O)N[C@@H](CCN)C(=O)N[C@H]1CCNC(=O)[C@H]([C@@H](C)O)NC(=O)[C@H](CCN)NC(=O)[C@H](CCN)NC(=O)[C@H](CC(C)C)NC(=O)[C@@H](Cc2ccccc2)NC(=O)[C@@H](CCN)NC1=O)[C@@H](C)O | 1.66 ± 0.37 | 0.0939 ± 0.022 | 0.701 ± 0.47 | 0.34 ± 0.059 | 0.616 ± 0.13 | 1.11 ± 0.016 | 0.449 ± 0.055 | 0.646 ± 0.21 | 0.674 ± 0.44 | 0.991 ± 0.22 | 0.46 ± 0.03
